Results as given in PubChem BioAssay AID651789 (National Center for Advancing Translational Sciences (NCATS), 2012).
Inconclusive results are not listed. Entries that show only a call come without a potency. Active and inactive are the calls of the source. Calls come from the whole dose curve; as a rule, active = well fitted inhibition curve with a large enough effect; inconclusive = small, poorly fitted or top-dose-only effect; inactive = no such curve, though single readings can be large or run the other way.
Potency is the fitted concentration of half-maximal effect.

Assay: Acumen qHTS Assay for Inhibitors of the mTORC1 Signaling Pathway in WT MEF Cells: Hit Validation; note: nearly all actives have a fitted effect of over 60% in size
Settings: Acumen imaging; series mostly up to 37.3 µM
Method in brief: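 Read-out is immunofluorescent phospho-rpS6 (Ser235/236) normalised to PI-stained cell number, reported as % active cells using a 7.5 nM rapamycin threshold. Cells: WT or Tsc2-/-, p53-/- MEFs, compound-exposed 24 h at 37C; PI count also tracks viability.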
For `Cc1cccc(Nc2ncc(NC(=O)c3cccc(F)c3)c(Nc3cccc(C)c3)n2)c1`, the Potency was 5.85 µM (active). In the case of `CCNS(=O)(=O)c1cc(-c2nnc(Nc3cccc(C(F)(F)F)c3)c3ccccc23)ccc1C`, the Potency is reported as “inactive”. With `O=S(=O)(NCC(c1ccco1)S(=O)(=O)c1cccs1)c1ccc(Cl)cc1` (stereo not given) the Potency was “inactive”. For `CCc1ccc(NC(=O)C2CCCN(S(=O)(=O)c3cccc4cccnc34)C2)cc1` (stereo not given), the Potency was “inactive”. For `CCCC(=O)OC1=CN(Cc2ccccc2)S(=O)(=O)c2ccccc21`, the Potency was 3.69 µM (active). For `CCOc1ccccc1NC(=O)c1cn(C2CCCC2)c(=O)c2c1c1ccccc1n2C`, the Potency was “inactive”. In the case of `CCCCN(C)CCNC(=O)c1cc2c(=O)n(C)c3ccccc3c2n1C`, the Potency is reported as “inactive”. In the case of `Cc1cccc(Cn2cc(C(=O)Nc3ccc(F)c(C(F)(F)F)c3)ccc2=O)c1`, the Potency is reported as “inactive”. In the case of `CCN1CCOC(=O)C1CC(=O)Nc1cc(C)ccc1OC` (stereo not given), the Potency is reported as 16.5 µM (active). In the case of `CC(C)Oc1ccc(CNC(=O)c2ccc3nc(SCc4ccc(F)cc4)n(C)c3c2)cc1`, the Potency is reported as “inactive”. In the case of `CCOc1ccc(Nc2nc(-c3cccc(Cl)c3)c3c(n2)-c2ccccc2OC3)cc1`, the Potency is reported as “inactive”. In the case of `O=S(=O)(NCC(c1ccco1)N1CCN(c2ccc(F)cc2)CC1)c1ccccc1` (stereo not given), the Potency is reported as “inactive”. For `CCC1=Nc2cc(C(=O)NC3CCCC3)ccc2Sc2ccc(Cl)cc21`, the Potency was 2.07 µM (active). With `CCOCc1cc(CN2CCN(c3ccccc3OC)CC2)c(O)c2ncccc12` the Potency was “inactive”. With `CC(C(=O)NCc1cccc(Br)c1)n1ncn2cccc2c1=O` (stereo not given) the Potency was “inactive”. For `Cc1ccc(S(=O)(=O)c2nnn3c2nc(NC2CCCCC2)c2sccc23)cc1C`, the Potency was “inactive”. With `CS(=O)(=O)CCNCc1ccc(-c2ccc3ncnc(Nc4ccc(OCc5cccc(F)c5)c(Cl)c4)c3c2)o1` the Potency was “inactive”. For `CCOc1ccc(-c2cnc(NCc3ccc(C(F)(F)F)cc3)n2C)cc1`, the Potency was “inactive”. In the case of `O=C(Nc1ccccc1)N(Cc1cccc(Cl)c1)c1ccccn1`, the Potency is reported as “inactive”. For `COc1ccc(C2CC(=O)c3c([nH]c(C(=O)OC4CCCCCC4)c3C)C2)cc1OC` (stereo not given), the Potency was “inactive”. With `CCC(C)NC(=O)c1sc2nc(C)c(C(=O)Nc3ccc(C)cc3C)c(-c3ccc(Cl)cc3)c2c1N` (stereo not given) the Potency was “inactive”. In the case of `CCOc1cc(C(=O)Nc2ccc(-c3cn4cccnc4n3)cc2)cc(OCC)c1OCC`, the Potency is reported as “inactive”. In the case of `CCN(Cc1nc(-c2ccc(OC)cc2)oc1C)S(=O)(=O)c1ccc(Cl)cc1`, the Potency is reported as “inactive”. In the case of `CCCN1C(=O)C(Cc2nc3ccccc3c(=O)n2CC)c2cc(Br)ccc21` (stereo not given), the Potency is reported as “inactive”. In the case of `Cc1ccc(NC(=O)Nc2cccs2)c(C)c1`, the Potency is reported as “inactive”. With `CCc1nn(CC(=O)NCc2ccccc2)c(=O)c2cccn12` the Potency was “inactive”. With `COc1ccc(Cn2c(C(=O)O)c(CNCc3ccccc3F)c3ccc(OC)cc32)cc1` the Potency was “inactive”. In the case of `Cc1cc(C)c(-c2n[nH]c3c2C(c2ccccc2F)N(Cc2ccco2)C3=O)c(O)c1` (stereo not given), the Potency is reported as “inactive”. With `CCOC(=O)c1ccc2ncc(C(=O)OCC)c(NCCc3ccc(OC)c(OC)c3)c2c1` the Potency was “inactive”. For `CS(=O)c1ccc(-c2nc(-c3ccc(F)cc3)c(-c3ccncc3)[nH]2)cc1` (stereo not given), the Potency was “inactive”. For `C#Cc1cccc(Nc2ncnc3cc(OCCOC)c(OCCOC)cc23)c1`, the Potency was “inactive”. In the case of `Cc1ccc(NC(=O)CSc2nc(-c3ccco3)cc(C(F)(F)F)n2)cc1C`, the Potency is reported as “inactive”. For `COc1cc(NC(=O)Cn2nc(C(F)(F)F)c3c2CCCC3)c(OC)cc1Cl`, the Potency was “inactive”. In the case of `CCOC(=O)Cn1c(=O)c2c(nc(N3CCOCC3)n2Cc2ccccc2)n(C)c1=O`, the Potency is reported as 4.14 µM (active). In the case of `CCN(C(=O)C(NS(=O)(=O)c1ccc(Br)s1)c1ccccc1)c1ccc(C)c(C)c1` (stereo not given), the Potency is reported as “inactive”. In the case of `CC1=Nc2cc(C(=O)NC3CCCC3)ccc2Sc2ccc(Cl)cc21`, the Potency is reported as 0.826 µM (active). In the case of `CCS(=O)(=O)c1ccccc1C(=O)N(Cc1cccnc1)c1nc2cc(C)c(C)cc2s1`, the Potency is reported as “inactive”. In the case of `COCc1oc2ccc(NS(=O)(=O)c3ccc(C)cc3)cc2c1C(=O)OC`, the Potency is reported as 5.85 µM (active). In the case of `COc1ccc2c(CNCCc3cccs3)c(C(=O)O)n(Cc3ccc(F)cc3Cl)c2c1`, the Potency is reported as “inactive”. In the case of `COc1cccc(-c2nnc3sc(CN4CCCCC4)cn23)c1`, the Potency is reported as 1.65 µM (active).
